Compounds with a hit are over-represented: about 3.4% of the library has one in this group of screens.
Mito fusion act – blocks mitochondrial division or promotes mitochondrial fusion; S. cerevisiae fusion-defective mutant growth rescue, CellTiterGlo 48 h; Potency, µM (series often up to 46.1 µM), inactives show top-dose growth rescue (activation), most hits filed as activators; hit rate 0.23% among 320,000; further: % of control where 0% means no effect; nearly all actives have a fitted effect of over 45% in size
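Read-out: ATP-based luminescence (CellTiterGlo, 10 min ambient) reporting growth of fusion-defective ts yeast after 48 hours at 37C on glycerol/ethanol YPEG medium in the presence of compound.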
PLK1 PBD block – inhibitors of human PLK1 polo-box domain binding | P53350 | Plk1 PBD binding of FITC phosphopeptide, fluorescence polarization | Potency, µM, inactives show max response, negative = inhibition, hits mostly inhibitors | hit rate 2.8% among 360,000 | AID 720504; further: series mostly up to about 57 µM; on the % scale 0 is the no-effect control and ±100 the full control effect; nearly all actives have a fitted effect of over 65% in size
VDR inh – inhibitors of human vitamin D receptor; Potency, µM, for the others: max response, negative = inhibition, most hits filed as inhibitors; P11473; VDR-SRC2-3 peptide fluorescence polarization, 2 h; AID 504847; hit rate 0.93% among 400,000; further: on the % scale 0 is the no-effect control and ±100 the full control effect
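Inhibition of the VDR/SRC2-3 peptide interaction is quantified by fluorescence polarization. Compounds (23 nl, pintool) incubate with the reagents for 2 hours at ambient room temperature.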
KAT2A inh – inhibitors of human GCN5L2 histone acetyltransferase. Q92830. GCN5L2 HAT assay, ThioGlo1 CoA-SH fluorescence. Potency, µM (top dose mostly 58.9 µM), without a hit: at the highest dose activity change, negative = inhibition, hits mostly inhibitors. hit rate 0.21% among 390,000; further: on the % scale 0 is the no-effect control and ±100 the full control effect
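qHTS, 1536-well. 20nM enzyme, pH 7.5 HEPES/EDTA/Tween-20 buffer; 15 min compound preinc., RT. Start: 75uM H3(1-25), 70uM AcCoA, 50uM ThioGlo1. Read Ex340/Em540 at t=0 (autofluorescence flag) and t=20 min.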
PKM2 act – activators of human pyruvate kinase M2 | purified PKM2, Kinase-Glo ATP luminescence, activation; response scale: 0% is enzyme alone, no compound | hit rate 0.34% among 260,000 | Potency, µM (series often up to 57.5 µM), for the others: top-dose activation, actives largely listed as activators | AID 1631; further: on the % scale 0 is the no-effect control and ±100 the full control effect; nearly all actives have a fitted effect of over 55% in size
Target sequence (P14618 whole entry, looked up): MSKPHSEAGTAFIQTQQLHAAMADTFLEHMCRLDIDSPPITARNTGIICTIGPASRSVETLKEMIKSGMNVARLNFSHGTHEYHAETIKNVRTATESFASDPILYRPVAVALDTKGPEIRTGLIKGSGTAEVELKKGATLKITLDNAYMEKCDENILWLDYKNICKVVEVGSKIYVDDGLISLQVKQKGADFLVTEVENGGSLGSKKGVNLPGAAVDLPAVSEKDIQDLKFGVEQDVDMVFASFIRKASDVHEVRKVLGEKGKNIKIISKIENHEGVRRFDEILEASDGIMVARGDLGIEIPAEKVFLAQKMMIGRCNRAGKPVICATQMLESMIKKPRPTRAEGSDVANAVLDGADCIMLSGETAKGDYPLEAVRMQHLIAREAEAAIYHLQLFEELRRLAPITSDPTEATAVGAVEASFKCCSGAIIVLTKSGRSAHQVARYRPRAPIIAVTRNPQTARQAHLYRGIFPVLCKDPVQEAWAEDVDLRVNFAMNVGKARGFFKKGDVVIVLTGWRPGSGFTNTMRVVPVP
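Kinase-Glo luminescence reports ATP generated from ADP (0.1 mM) and PEP (0.5 mM) by purified hPK-M2 after 1 h at room temperature, pH 7.2 imidazole buffer; intermediate enzyme activity allows detecting inhibitors and activators.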
GLS inhibitor – inhibitors of human glutaminase (GLS); O94925; GLS enzymatic activity, qHTS titration; Potency, µM (doses to about 45.5 µM), without a hit: top-dose activity change, negative = inhibition, most hits filed as inhibitors; hit rate 0.21% among 410,000; AID 624170; further: on the % scale 0 is the no-effect control and ±100 the full control effect
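Read-out is an Amplex red fluorescence increase coupled through glutamate oxidase and HRP, measured before and after 30 min room-temperature incubation. hKGA is in 45 mM KH2PO4 (pH 8.2) with 0.02% Tween-20; glutamine added as 1mM solution.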
Starred values were filed as active, the others as inactive; ? = inconclusive; . = no result shown; ! = not confirmed by another sample; [ ] = another dose, or the depositor's remark. The call rests on the fitted dose curve; in most records, active means well fitted curve in the direction sought with a large enough effect; inconclusive means small, poorly fitted or top-dose-only effect, or another doubt; inactive means no such curve, though single readings can be large; an effect the other way counts as inactive or inconclusive. Potency means the concentration at half of the fitted maximal effect.

SMILES	Mito fusion act	PLK1 PBD block	VDR inh	KAT2A inh	PKM2 act	GLS inhibitor
COc1ccc(OC)c(C2CC(=O)c3c([nH]c(C(=O)OCc4ccc(C)cc4)c3C)C2)c1 (stereo not given)	.	.	-15%	-23%	.	-12%
CCCCCCCCCCCCCC(=O)OCC(COP(=O)([O-])OCC[N+](C)(C)C)OC(=O)CCCCCCCCCCCCC (stereo not given)	.	.	0%	-6%	.	5%
COC(=O)CSc1nc(N)c(C#N)c(-c2ccc(O)cc2)c1C#N	-2%	-10%	6%	-10%	0%	11µM*
CC(C)CC(=O)N1CCN(C(=O)CCC2CCCC2)CC1	3%	27µM*	-10%	-4%	5%	68%
Nn1c(C2COc3ccccc3O2)n[nH]c1=S (stereo not given)	8%	17µM*	?	-17%	-21%	5%
Cc1nnc(SCC(=O)c2ccc(Cl)cc2)n(N)c1=O	0%	6%	20µM*	-6%	0%	-11%
COCCn1c(=NC(=O)CCS(=O)(=O)c2ccccc2)sc2cc(C(=O)OC)ccc21	-1%	1%	-8%	-19%	-2%	-2%
Cc1cc2n(n1)C(c1ccccc1Cl)Nc1ccccc1-2 (stereo not given)	-1%	-3%	7%	-2%	18µM*	-4%
CCOc1cc2c(cc1OCC)C(c1ccc(F)cc1)NCC2 (stereo not given)	.	0%	-1%	.	.	2%
CCCC(=O)Nc1ccc(NC(=O)CCc2ccccc2)cn1	-1%	3µM*	-17%	-2%	-1%	?
C=CC1=C2C=C(C3CC3)N(C3CCCCC3)C=C2C(=O)C(C)(OC(=O)c2ccco2)C1=O (stereo not given)	.	.	.	.	1%[11.5 µM]	.
COc1ccccc1/C=C/C(C)=O	17%	0%	6%	-6%	-6%	6%
O=C(NCCc1ccccc1)C1COc2ccccc2O1 (stereo not given)	3%	-17%	1%	?	.	-2%
CC[C@@]1(c2ccccc2C)C(=O)N(C(=O)OC)N1C(=O)OC	0%	11µM*	?	-3%	?	34%
COc1cc(N=Nc2ccc(Br)cc2)cc(C=O)c1O	.	27µM*	.	.	.	4%
Cc1ccc(S(=O)(=O)N/N=C2/CC(c3ccccc3)Oc3ccccc32)cc1[N+](=O)[O-] (stereo not given)	0%	12µM*	1%	-15%	-11%	23%
CCOC(=O)CSc1nc(N)cc(=O)[nH]1	-4%	-9%	15%	-4%	-2%	-11%
O=S(=O)(c1ccc(F)cc1)N1CCN(c2nc(-c3cccs3)nc3ccccc23)CC1	.	.	-16%	.	.	.
CC[C@H](C)[C@H](NC(=O)[C@H](Cc1ccc(O)cc1)NC(=O)[C@@H](NC(=O)[C@H](CCCN=C(N)N)NC(=O)[C@@H](N)CC(=O)O)C(C)C)C(=O)N[C@@H](Cc1cnc[nH]1)C(=O)N1CCC[C@H]1C(=O)O	.	.	1%	-20%	.	.
CC(O)[C@H]1CN=C(N)N1CC1CCCCC1 (stereo not given in full)	.	27µM*	?	.	.	-10%
Cc1ccc2c(C(=O)CN3CCC4(CC3)OCCO4)c(C)[nH]c2c1	1%	-2%	4%	-4%	-1%	0%
COc1ccc(CCNC(=O)CCn2cccc2)cc1OC	1%	-1%	11%	0%	2%	6%
O=C(Nc1ccccc1Cl)c1ccccc1	3%	10%	-7%	-5%	2%	5%
NC(=O)c1ccc(NC(=O)c2cncn2-c2ccccc2)cc1	-16%	24µM*	79µM*	-2%	.	?
CCOC(=O)/C(C#N)=C/c1ccc(OC)c(OC)c1	-1%	-5%	-3%	3%	?	-20%
SMILES	Mito fusion act	PLK1 PBD block	VDR inh	KAT2A inh	PKM2 act	GLS inhibitor
Cc1ccc2c(c1)cc(CN(Cc1ccco1)C(=O)N1CCOCC1)c1nnnn12	6%	5%	-11%	1%	-2%	-3%
Cc1c(C(=O)N(C)CCC#N)oc2ccc(S(=O)(=O)N3CC(C)CC(C)C3)cc12 (stereo not given)	27%	19µM*	?	-4%	.	27%
O=S(=O)(NC[C@@H]1CCC[C@H](CNS(=O)(=O)c2c(F)cccc2F)C1)c1ccc2c(c1)OCCO2	6%	.	.	-6%	.	.
C/C(=N/NC(=O)c1ccncc1)c1cc2ccc(O)cc2oc1=O	1%	12µM*	3%	-11%	2%	15%
Cc1ccccc1-c1cncnc1NCc1cccnc1	.	.	50µM*	-29%	.	.
COc1ccc2oc(=O)c(C(=O)N3CCN(C(=O)c4ccco4)CC3)cc2c1	2%	30µM*	-13%	-14%	13%	2%
O=C(Cc1cccc(F)c1)N1CCOCC1	.	21µM*	-10%	.	.	-5%
Cc1cnc(C(=O)O)cn1	.	.	2%	-8%	.	2%
COC(=O)N1C(=O)[C@](c2ccccc2)(C(C)C)N1C(=O)OC	1%	?	-10%	-4%	-1%	8%
CN(Cc1ccco1)c1cc(-c2ccoc2)ncn1	.	.	28µM*	32µM*	.	.
Cc1c(C(=O)NCc2ccco2)oc2ccc(Br)cc12	28%	-7%	-8%	-29%	.	-13%
CSc1nnc(-c2ccccc2SC)o1	-6%	30µM*	-7%	-2%	-7%	-2%
Cc1ccccc1CN1[C@@H](CC2CCCCC2)COCCS1(=O)=O	-6%	27µM*	?	-6%	-1%	20%
COc1ccccc1C(c1nnnn1Cc1ccccc1)N1CCN(C2CCCC2)CC1 (stereo not given)	-1%	30µM*	-14%	0%	7%	-10%
O=C(O)CCCC(=O)Nc1ccn(-c2ccccc2)n1	2%	11µM*	-13%	0%	-4%	?
CCOC(=O)c1nn(-c2ccc(C)cc2)c(=O)c2c(N)scc12	6%	-14%	13µM*	-29%	6%	-2%
Cc1ccc(/C=C/C(=O)Nc2ccc(S(=O)(=O)Nc3onc(C)c3C)cc2)cc1	1%	38µM*	18%	-5%	.	0%
COc1ccc(NC(=O)C(C/C=C(/C)Cl)C(C)=O)cc1 (stereo not given)	8%	3.8µM*	2%	-7%	3%	?

Screening data as filed in PubChem.
